The values that follow come from PubChem BioAssay (NCATS).

Each structure is given as a SMILES string. Results filed as inconclusive are left out. Calls of active or inactive are those of the source. Unless noted, the call rests on the fitted dose curve; in most records, active means well fitted curve in the direction sought with a large enough effect; inconclusive means small, poorly fitted or top-dose-only effect, or another doubt; inactive means no such curve, though single readings can be large; an effect the other way counts as inactive or inconclusive.

In one assay the test system is C2A. The assay is described as follows: qHTS profiling for inhibitors of Plasmodium falciparum proliferation (AID 504749). Further: nearly all actives have a fitted effect of over 60% in size. Particulars: P. falciparum in erythrocytes, SYBR Green DNA, 72 h; series mostly up to 12.8 µM. In short, it runs like this:
(§1)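 SYBR Green fluorescence (ex 485 nm, em 535 nm) reports parasite DNA after 72 h compound exposure of infected red cells at 0.3% parasitemia, 2.5% hematocrit; signal normalized to 0.29 uM artemisinin and vehicle wells.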
For orientation: Quantitative high-throughput screening tests each substance at several concentrations.

In a further assay the test system is CP250. Described as above. Particulars: P. falciparum in erythrocytes, SYBR Green DNA, 72 h; series mostly up to 12.8 µM. In short, it runs like this: as §1
A further assay concerns CP256. The description is as above. Particulars: P. falciparum in erythrocytes, SYBR Green DNA, 72 h; series mostly up to 12.8 µM. The method, boiled down:
as §1

The next assay relates to CP262. The assay is described as above. Particulars: P. falciparum in erythrocytes, SYBR Green DNA, 72 h; series mostly up to 12.8 µM. In short, it runs like this: as §1
The next assay concerns CP266. The description is as above. Particulars: P. falciparum in erythrocytes, SYBR Green DNA, 72 h; series mostly up to 28.7 µM. The method, boiled down:
as §1

The subject of a further assay is CP329. The assay is described as above. Particulars: P. falciparum in erythrocytes, SYBR Green DNA, 72 h; series mostly up to 12.8 µM. The method, boiled down:
as §1

The subject of a further assay is ECU. The assay is described as above. Particulars: P. falciparum in erythrocytes, SYBR Green DNA, 72 h; series mostly up to 12.8 µM. In short, it runs like this: as §1
For another assay, the system named is FAB9. The assay is described as above. Particulars: P. falciparum in erythrocytes, SYBR Green DNA, 72 h; series mostly up to 12.8 µM. In short, it runs like this:
as §1

The next assay has as its system JCK. The assay is described as above. Particulars: P. falciparum in erythrocytes, SYBR Green DNA, 72 h; series mostly up to 12.8 µM. The method, boiled down:
as §1

In a further assay the test system is PAD. Described as above. Particulars: P. falciparum in erythrocytes, SYBR Green DNA, 72 h; series mostly up to 12.8 µM. The method, boiled down:
as §1

The next assay deals with PC15. The assay is described as above. Particulars: P. falciparum in erythrocytes, SYBR Green DNA, 72 h; series mostly up to 12.8 µM. In short, it runs like this:
as §1

Assay [1] in a line: Viability counterscreen for antagonist of constitutive androstane receptor (CAR) against the NCATS DSHEA and TCM libraries (AID 1794837).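 Further: compound exposure lasted 24 h before viability reading.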 In short, it runs like this:
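HepG2-CYP2B6-hCAR cells (2,500/well) were allowed to attach for 5 h, then exposed to compounds with 48 uM CITCO for 24 h at 37C. Viability was read by CellTiter-Fluor fluorescence after 1 h.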
A general note: Counterscreens check selectivity or assay interference.

The nature of assay [2]: Viability counterscreen for agonist of constitutive androstane receptor (CAR) against the NCATS DSHEA and TCM libraries (AID 1794838).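 Further: HepG2 cells with CYP2B6 reporter and hCAR plus 0.75 µM PK11195 antagonist.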 The method, boiled down:
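HepG2-CYP2B6-hCAR cells (2,500/well) attached 5 h, then got compounds plus 0.75 uM PK11195 final. After 24 h at 37C, viability read by CellTiter-Fluor fluorescence (Ex/Em 405/540 nm).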

In assay [3] the target is Cytochrome P450 2C19 (Homo sapiens) (UniProt P33261). The assay is described as follows: qHTS for inhibitors of CYP2C19 against the NCATS DSHEA and TCM libraries (AID 1919974).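 Further: luminescence from luciferin released by CYP2C19 oxidation of a pro-luciferin substrate.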 Further: potency means the concentration at half of the fitted maximal effect. The method, boiled down: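 Isoform-specific enzyme and substrate levels; enzyme-free wells as background. Reaction: 1x NADPH regenerating system, 30-45 min, room temperature, shielded from light; luminescent detection reagent added, 30 min.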
Cytochrome P450 2C19 (Homo sapiens), sequence (P33261 whole entry, looked up, canonical isoform): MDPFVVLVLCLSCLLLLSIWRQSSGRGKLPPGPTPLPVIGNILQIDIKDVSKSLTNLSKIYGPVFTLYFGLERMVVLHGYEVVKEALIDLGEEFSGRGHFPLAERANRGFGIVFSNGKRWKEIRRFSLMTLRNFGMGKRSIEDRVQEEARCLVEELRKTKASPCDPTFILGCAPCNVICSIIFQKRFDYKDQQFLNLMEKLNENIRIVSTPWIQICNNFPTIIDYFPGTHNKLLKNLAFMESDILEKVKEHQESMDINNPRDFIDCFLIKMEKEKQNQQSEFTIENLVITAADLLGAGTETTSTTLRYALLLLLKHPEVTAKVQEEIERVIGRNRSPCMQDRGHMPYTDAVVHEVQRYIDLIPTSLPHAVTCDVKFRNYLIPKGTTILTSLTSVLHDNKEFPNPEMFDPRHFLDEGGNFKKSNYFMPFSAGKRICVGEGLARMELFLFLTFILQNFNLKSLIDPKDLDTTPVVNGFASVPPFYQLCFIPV

Assay [4] has as its target Cytochrome P450 1A2 (Homo sapiens) (UniProt P05177). The assay is described as follows: qHTS for inhibitors of CYPIA2 against the NCATS DSHEA and TCM libraries (AID 1919976). Further: potency means the concentration at half of the fitted maximal effect. In short, it runs like this:
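Furafylline served as the plate control. Compounds met CYP1A2 and pro-luciferin substrate 15 min before NADPH regeneration solution (1x) was added; after 30-45 min at RT, P450-Glo reagent was added for 30 min and luminescence was measured.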

Assay [5] has as its target Nuclear receptor subfamily 1 group I member 2 (Homo sapiens) (UniProt O75469). The assay is described as follows: Dual reporter qHTS for antagonist of Pregnane X Receptor (hPXR) against the NCATS DSHEA and TCM libraries: Luminescence Readout (AID 1920060).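 Further: HepG2 cells carrying hPXR luciferase reporter stimulated with rifampicin at 2 µM.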 The method, boiled down: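 hPXR-Luc HepG2 cells exposed 24 h at 37 C to compounds with 2 uM rifampicin in antagonist mode; luciferase luminescence measured by ONE-Glo, with CellTiter-Fluor viability read beforehand.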

Assay [6] deals with Dual specificity protein kinase CLK4 (Homo sapiens) (UniProt Q9HAZ1). The assay is described as follows: qHTS Assay for Inhibitors of CDC-like Kinase 4 (ADP-Glo Assay) (AID 1771). Further: nearly all actives have a fitted effect of over 70% in size. Further: potency means the concentration at half of the fitted maximal effect. The method, boiled down: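 In this ADP-Glo format, 1 uM ATP and 100 uM RS peptide served as substrates for 25 nM Clk4 in Mg2+/EGTA/DTT/Triton buffer; reactions ran 1 hr at room temperature before luminescent ADP quantification.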
Dual specificity protein kinase CLK4 (Homo sapiens), sequence (Q9HAZ1 whole entry, looked up): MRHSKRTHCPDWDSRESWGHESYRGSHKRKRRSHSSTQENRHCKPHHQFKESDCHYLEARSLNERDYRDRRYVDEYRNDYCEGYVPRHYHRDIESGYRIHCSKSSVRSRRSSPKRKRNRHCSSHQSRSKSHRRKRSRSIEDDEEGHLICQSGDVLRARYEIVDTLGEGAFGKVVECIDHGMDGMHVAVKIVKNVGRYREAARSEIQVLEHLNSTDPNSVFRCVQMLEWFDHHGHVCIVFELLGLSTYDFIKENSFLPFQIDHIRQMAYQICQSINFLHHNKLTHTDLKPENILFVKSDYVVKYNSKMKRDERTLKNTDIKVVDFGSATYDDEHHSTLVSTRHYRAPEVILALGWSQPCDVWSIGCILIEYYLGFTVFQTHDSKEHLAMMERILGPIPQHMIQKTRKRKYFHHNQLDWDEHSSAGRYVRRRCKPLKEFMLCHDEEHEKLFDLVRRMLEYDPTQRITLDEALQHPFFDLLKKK

Assay [7] in a line: Cell Viability - BJ (AID 421; calls by dose curve;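 further: potency means the concentration at half of the fitted maximal effect; cells exposed to compound for 40 hours at 37 °C before readout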). Particulars: BJ fibroblast viability, qHTS. The method, boiled down:
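Normal human BJ foreskin fibroblasts, 1500/well in complete medium, treated 40 hr at 37 °C. Cellular ATP by CellTiter-Glo luminescence; normalized to DMSO and 100 uM tamoxifen, AC50 from Hill fit.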

Assay [8] can be described thus: Cell Viability - Jurkat (AID 426;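 active means dose-dependent loss of cell ATP signal giving a full or clear fitted curve, ranked by lower potency value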;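 further: potency means the concentration at half of the fitted maximal effect; cells exposed to compound for 40 hours at 37 °C before ATP read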). Particulars: qHTS. The method, boiled down:
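Cytotoxicity was scored as loss of cellular ATP, measured by luciferase-based luminescence, in Jurkat clone E6-1 cells after 40 h compound treatment; tamoxifen and doxorubicin served as positive controls.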

Assay [9] can be described thus: qHTS Assay for Identification of Small Molecule Inducers of Hypoxia Response (AID 2120; active means well fitted curve in the direction sought with a large enough effect in the signal ratio, with a control signal flat, not every such curve was filed as active; the % refers to the signal ratio). In short, it runs like this:
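HRE-bla ME-180, 2500 cells/well, 0.5% dialyzed FBS medium; cpd titration, 17 h 37 degrees C; CCF4 2.5 h RT; Ex 405, Em 460/530 ratio -> %Activity, AC50.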

Nuclear receptor subfamily 1 group I member 2 (Homo sapiens), sequence (O75469 whole entry, looked up): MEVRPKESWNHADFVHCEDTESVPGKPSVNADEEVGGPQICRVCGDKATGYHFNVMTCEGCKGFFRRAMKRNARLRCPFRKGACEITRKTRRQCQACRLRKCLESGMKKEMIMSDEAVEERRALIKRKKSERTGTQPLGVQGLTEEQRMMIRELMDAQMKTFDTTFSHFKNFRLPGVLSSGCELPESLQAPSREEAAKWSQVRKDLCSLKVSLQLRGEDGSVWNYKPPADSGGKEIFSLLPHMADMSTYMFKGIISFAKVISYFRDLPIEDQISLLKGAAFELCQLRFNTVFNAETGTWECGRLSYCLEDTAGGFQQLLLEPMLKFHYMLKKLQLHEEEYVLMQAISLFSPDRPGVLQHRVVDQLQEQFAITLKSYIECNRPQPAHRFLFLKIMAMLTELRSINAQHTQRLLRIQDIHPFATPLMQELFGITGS
Cytochrome P450 1A2 (Homo sapiens), sequence (P05177 whole entry, looked up): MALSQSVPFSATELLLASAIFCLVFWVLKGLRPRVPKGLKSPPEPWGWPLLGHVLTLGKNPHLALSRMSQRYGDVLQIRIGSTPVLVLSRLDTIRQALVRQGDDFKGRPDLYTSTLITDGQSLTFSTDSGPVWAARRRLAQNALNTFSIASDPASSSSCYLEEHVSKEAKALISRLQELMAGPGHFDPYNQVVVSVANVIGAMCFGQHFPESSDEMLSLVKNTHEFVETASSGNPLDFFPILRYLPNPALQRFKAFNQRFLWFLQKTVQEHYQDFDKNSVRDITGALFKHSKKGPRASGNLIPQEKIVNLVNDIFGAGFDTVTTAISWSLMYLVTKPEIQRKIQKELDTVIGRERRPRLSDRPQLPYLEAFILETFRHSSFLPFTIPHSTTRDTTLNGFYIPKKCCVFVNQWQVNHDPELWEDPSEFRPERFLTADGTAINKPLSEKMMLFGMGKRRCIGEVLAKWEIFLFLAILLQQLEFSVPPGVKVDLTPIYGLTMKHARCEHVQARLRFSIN

For `C[C@@H]1CCC[C@H](C)N1NC(=O)c1ccc(Cl)c(S(N)(=O)=O)c1`, the Potency result with C2A, in the assay with CP250, with CP256, in the assay with CP262, in the assay with CP266 and in the assay on CP329 was “inactive” throughout. Also, the Potency result with ECU, in the assay with FAB9, in the assay with JCK, in the assay on PAD and in the assay with PC15 was “inactive” each time.
On to `C=C[C@](C)(O)CCC=C(C)C`, for which the compound was called inactive in assay [1], in assay [2] and in [5]. The Potency in [3] and in assay [4] was 3.55 µM (active) throughout.
Take `O=c1c(-c2ccc(F)cc2)nc2cnc(N3CCOCC3)nc2n1C1CC1`: the Potency entry in assay [6] is “inactive”.
On to `COc1ccc2ccc(=O)oc2c1`, for which the call in [1], in [2] and in assay [5] was inactive. Also, the Potency entry in [3] was “inactive”. For the same compound, in assay [4], the Potency is 14.1 µM (active).
In the case of `N#Cc1cccc(-c2ccc3ncnc(NCc4ccccc4)c3c2)c1`, the Potency in [6] was 8.91 µM (active).
As to `N#Cc1ccccc1-c1ccc2ncnc(NCc3cccs3)c2c1`, in [6], the Potency was 3.16 µM (active).
On to `C=C(C)[C@H]1CC=C(C)C(=O)C1`, for which the Potency in [7] and in assay [8] was > 92 µM (inactive) each time. The compound was called inactive in [9], in assay [1], in [2] and in assay [5]. The Potency entry in [3] and in assay [4] was “inactive” throughout.
In the case of `C=CC(C)(O)CCC=C(C)C` (stereo not given), the Potency in assay [7] and in assay [8] was > 92 µM (inactive) each time. The result in [9] was inactive.
As to `COS(C)(=O)=O`, the Potency in [7] and in assay [8] was > 92 µM (inactive) in each case. In addition, the call in assay [9] was inactive.
As to `Cc1occc(=O)c1O`, the Potency in assay [7] and in [8] was > 92 µM (inactive) in each case. The result in assay [9] was inactive.
Turning to `O=C(/C=C/c1ccc(O)c(O)c1)OC(Cc1ccc(O)c(O)c1)C(=O)O` (stereo not given), the result in assay [1] and in assay [2] was inactive. Moreover, in assay [3], the Potency is 3.55 µM (active).
As for `Cc1nc2cnc(Nc3ccccc3)nc2n(C[C@H]2CCCO2)c1=O`, the Potency in assay [6] was 22.4 µM (active).
`CN(C)CC/C=C1\c2ccccc2CSc2ccccc21`: the Potency entry in the assay with C2A, with CP250, with CP256, with CP262, with CP266 and with CP329 was “inactive” each time. The Potency result in the assay on ECU, with FAB9, in the assay with JCK, in the assay on PAD and in the assay with PC15 was “inactive” each time.
With `NC(Cc1c[nH]c2ccccc12)C(=O)O` (stereo not given), the values for the Potency in assay [3] and in [4] were 3.16 µM (active) and 3.55 µM (active), respectively. For the same compound, the compound was called inactive in [5].
For `COc1ccc(-c2nc3cnc(OC)nc3n(C[C@H]3CCCO3)c2=O)cc1`, in assay [6], the Potency result is “inactive”.
Consider `COC(=O)C1=CO[C@@H](C)[C@H]2CN3CCc4c([nH]c5ccccc45)[C@@H]3C[C@H]12`, for which the call in assay [1], in assay [2] and in assay [5] was inactive. In addition, the Potency in assay [4] is 3.55 µM (active).
For the compound `CC1=CC(=O)CC(C)(C)C1(O)/C=C/C(C)=C\C(=O)O` (stereo not given), the Potency in [7] and in [8] was > 92 µM (inactive) in each case. Also, in assay [9], the compound was classed as inactive.
Regarding `CN1[C@@H]2CC[C@H]1CC(OC(=O)[C@@H](O)c1ccccc1)C2` (stereo not given in full), the Potency result in the assay with C2A, with CP250, in the assay with CP256, with CP262, in the assay on CP266 and in the assay on CP329 was “inactive” throughout. Also, the Potency result in the assay with ECU, in the assay on FAB9, in the assay with JCK, in the assay with PAD and with PC15 was “inactive” throughout.
On to `CN1CCCC[C@@H]1CCN1c2ccccc2Sc2ccc(S(C)=O)cc21` (stereo not given in full), for which the Potency entry with C2A, in the assay with CP250, in the assay with CP256, with CP262, with CP266 and in the assay with CP329 was “inactive” throughout. Besides, the Potency result with ECU, with FAB9, in the assay on JCK, in the assay with PAD and with PC15 was “inactive” each time.
Turning to `CC[C@@]12CCCN3CCc4c(n(c5ccccc45)C(=O)C1)[C@H]32`, the Potency result with C2A, in the assay on CP250, with CP256, in the assay on CP262, in the assay with CP266 and in the assay with CP329 was “inactive” throughout. Moreover, the Potency entry in the assay with ECU, in the assay with FAB9, with JCK, in the assay with PAD and in the assay with PC15 was “inactive” throughout.
